Measurements from article PMC4336329 (PLoS ONE, 2015).
Among all 310,000 compounds or so, about 14,000 (4.5%) showed an effect of 50% or more. Effects have a minus sign here. The sample as a whole holds a higher share of strong results than the screen did.

target: human ether-à-go-go-related gene (hERG) potassium channel (human, UniProt Q12809); assay: primary screen, population patch clamp on CHO cells stably expressing hERG; higher = less effect of the substance
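Note: peak tail current of the secondary pulse compared with the same well before compound.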

Sequence of human ether-à-go-go-related gene (hERG) potassium channel (Q12809 whole entry, looked up): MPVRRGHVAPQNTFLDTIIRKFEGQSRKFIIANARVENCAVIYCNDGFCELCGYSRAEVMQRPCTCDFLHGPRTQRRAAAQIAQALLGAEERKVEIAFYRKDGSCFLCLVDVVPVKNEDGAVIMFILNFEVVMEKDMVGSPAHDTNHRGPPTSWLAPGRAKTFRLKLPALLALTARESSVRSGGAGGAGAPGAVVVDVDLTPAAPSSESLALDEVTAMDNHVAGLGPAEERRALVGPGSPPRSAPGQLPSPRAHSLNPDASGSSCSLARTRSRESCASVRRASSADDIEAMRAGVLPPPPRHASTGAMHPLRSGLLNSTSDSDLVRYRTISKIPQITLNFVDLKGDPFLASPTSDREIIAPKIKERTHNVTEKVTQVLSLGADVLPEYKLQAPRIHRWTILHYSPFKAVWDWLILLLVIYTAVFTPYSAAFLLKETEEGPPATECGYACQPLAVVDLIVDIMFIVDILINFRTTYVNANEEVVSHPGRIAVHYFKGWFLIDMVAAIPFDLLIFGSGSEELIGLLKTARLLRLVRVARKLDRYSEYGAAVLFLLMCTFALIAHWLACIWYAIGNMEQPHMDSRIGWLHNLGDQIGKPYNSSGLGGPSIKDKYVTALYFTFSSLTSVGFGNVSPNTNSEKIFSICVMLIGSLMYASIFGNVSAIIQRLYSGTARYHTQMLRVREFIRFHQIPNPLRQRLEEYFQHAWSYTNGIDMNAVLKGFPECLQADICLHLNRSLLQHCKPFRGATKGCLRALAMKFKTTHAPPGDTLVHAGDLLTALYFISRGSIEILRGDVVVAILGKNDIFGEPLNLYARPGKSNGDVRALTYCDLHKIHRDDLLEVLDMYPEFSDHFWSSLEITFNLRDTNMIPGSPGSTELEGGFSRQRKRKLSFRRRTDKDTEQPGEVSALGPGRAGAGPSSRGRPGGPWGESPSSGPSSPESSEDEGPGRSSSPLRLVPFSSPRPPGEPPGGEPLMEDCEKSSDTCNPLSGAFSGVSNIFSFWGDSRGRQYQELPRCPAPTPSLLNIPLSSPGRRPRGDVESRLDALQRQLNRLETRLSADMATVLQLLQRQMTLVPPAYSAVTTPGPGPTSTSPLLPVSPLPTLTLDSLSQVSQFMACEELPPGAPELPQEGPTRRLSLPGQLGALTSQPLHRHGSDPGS

| Compound | hERG current change (%, negative = inhibition) at 10uM [%] |
| --- | --- |
| O=C(c1ccc(Cl)cc1)N1CCN(C(=O)c2ccco2)CC1 | -21 |
| Cc1cc(-c2ccccc2)cc(-c2ccccc2)[n+]1C.[Cl-] | -13.6 |
| Br.COc1cccc(C(=O)CN2C3=NCCCN3c3ccccc32)c1 | -68.1 |
| N#Cc1nc(-c2ccco2)oc1N1CCCC1 | -11.1 |
| Fc1cc(Br)ccc1NC(=S)NCCc1ccccc1 | -1.43 |
| Cc1ccc(CN(C(=O)c2cc3ccccc3oc2=O)C2CCS(=O)(=O)C2)cc1 (stereo not drawn) | -34 |
| COc1ccc(CN2CCCC(CNC(=O)c3ccc(F)cc3)C2)cc1OC (stereo not drawn) | -70.6 |
| S=C(Nc1ccccc1Cl)N(Cc1cccnc1)Cc1ccco1 | -4.94 |
| COc1ccc(CCCc2nnc(SCC(=O)Nc3ccc(OC)cc3)o2)cc1 | 17.7 |
| CCOc1ccc(NC(=O)CSc2nnc(C)n2Cc2ccccc2)cc1 | -16.4 |
| Cc1ccc(NC(=O)OCc2cncs2)cc1 | 2.29 |
| CCN(CC)S(=O)(=O)c1ccc2c(c1)nc(CCC(=O)Nc1ccc3c(c1)OCO3)n2CC | -0.447 |
| Cn1c(=O)[nH]c(=O)c2c1nc(SCC(=O)O)n2Cc1ccccc1 | -5.45 |
| Cc1ccc(-c2nn3c(C)nnc3s2)cc1NC(=O)c1ccco1 | -11.7 |
| O=C(CCCC1=NS(=O)(=O)c2ccccc2N1)N1CCN(c2ccc(Cl)cc2)CC1 | -61.1 |
| O=C(NCc1nc2ccccc2[nH]1)C1=C[C@H](c2ccc(Br)cc2)C[C@H](OCc2ccc(CO)cc2)O1 | 3.89 |
| CCN(CC)CCNC(=O)c1c(C)oc2cc(Br)c(OC)cc12 | -32.1 |
| O=c1cc(Cc2nnc(SCc3ccccc3)n2-c2ccc(Cl)cc2)[nH]c(=O)[nH]1 | 0.593 |
| O=C(O)c1ccc(NC(=O)C2(c3ccccc3)CCOCC2)cc1 | -5.57 |
| O=C(Cn1nc(Cc2cccnc2)c2ccccc2c1=O)NCC1COc2ccccc2O1 (stereo not drawn) | -57.4 |
| CC1Cc2ccccc2N1C(=O)CN1CCC(n2nnc3cc(C(F)(F)F)ccc32)CC1 (stereo not drawn) | -67.2 |
| COC(=O)c1cccc(Nc2cc(C)nc(-c3ccccc3O)n2)c1 | 10.2 |
| OCCC1CN(Cc2cnc(-c3ccccc3)s2)CCN1CCc1ccccc1 (stereo not drawn) | -71.2 |

| Compound | hERG current change (%, negative = inhibition) at 10uM [%] |
| --- | --- |
| CC(C)C(c1nnnn1C1CCCCC1)N1CCc2ccccc2C1 (stereo not drawn) | 2.91 |
| C[C@H]1CN=C(Nc2ccccc2)N1CC1CCC1 | -0.391 |
| Cc1ccc(S(=O)(=O)N(CC(O)CN2CCOCC2)c2cccc([N+](=O)[O-])c2)cc1 (stereo not drawn) | -34.5 |
| COc1ccc(/C=C(/NC(=O)c2ccco2)C(=O)Nc2ccc(C(=O)O)cc2)cc1 | 9.11 |
| CCCCCn1c(SCCCC)nc2c1c(=O)[nH]c(=O)n2C | -3.74 |
| CCC(C)N(CCNC(=O)c1ccc2c(c1)NC(=O)c1ccccc1S2)C1CCCCC1 (stereo not drawn) | -66.4 |
| CCOC(=O)C1CCCN(C(=O)c2ccc(Cl)c(S(=O)(=O)N3CCCCCC3)c2)C1 (stereo not drawn) | -70.7 |
| Cn1ncnc2c(=O)n(C)c(=O)nc1-2 | -2.67 |
| O=C(Nc1ccc2c(c1)OCCO2)C1CCN(C(=O)c2ccc([N+](=O)[O-])cc2)CC1 | -65.6 |
| Cc1cccn(Cc2c(Cl)cccc2Cl)c1=O | -9.53 |
| Cc1cccc(C(=O)N(NC(=O)Oc2ccccc2)C(C)(C)C)c1 | -13 |
| Cc1ccc(NC(=O)CSc2nnc([C@H](C)NC(=O)OC(C)(C)C)o2)c(C)c1 | -6.67 |
| CC(=O)Nc1cccc(N(C(=O)C2COc3ccccc3O2)C(C(=O)NC2CCCCC2)c2cn(C)nc2C)c1 (stereo not drawn) | 24.1 |
| COc1ccc(C(=O)Nc2cccc(-c3ccc4nncn4n3)c2)cc1OC | 8.84 |
| CCCCn1c(=O)[nH]c(=O)c2c1nc(COc1ccc(C#N)cc1)n2CCC | -57.2 |
| Cc1ccccc1NC(=S)N(CCN(C)C)C(C)c1cccnc1 (stereo not drawn) | -50.1 |
| COc1ccc(-c2csc(N(CCCN3CCOCC3)C(=O)c3ccco3)n2)cc1.Cl | -32.4 |
| CCOc1ccccc1Cn1c(=O)sc2ccccc21 | 7.43 |
| O=C(CCC(=O)Nc1ccc(F)cc1)N/N=C/c1ccc(F)cc1 | 13.1 |
| CCOc1cc(-c2cc(N)n[nH]2)cc(OCC)c1OCC | 14.6 |
| CCc1cc(=O)oc2c3c(cc(OCC(=O)NC4CC4)c12)OC(C)(C)CC3 | -13.9 |
| COC(=O)c1ccc(C)c(NC(=O)CN2C(=O)c3ccccc3S2(=O)=O)c1 | 6.46 |
| Cc1ccc(N2CC(C(=O)Nc3ccc(S(=O)(=O)N4CCCC4)cc3)CC2=O)cc1 (stereo not drawn) | -8.07 |

| Compound | hERG current change (%, negative = inhibition) at 10uM [%] |
| --- | --- |
| CCOc1ccccc1C1C(C#N)=C(N)Oc2cc(N)ccc21 (stereo not drawn) | -5.58 |
| CC(C)(C)c1cc(C(F)(F)F)c(C#N)c(=O)[nH]1 | 25 |
| S=c1[nH]nc(-c2cccs2)n1Cc1ccccc1 | 9 |
| Clc1ccc(-c2csc(N/N=C/c3cccnc3)n2)c(Cl)c1 | -11.9 |
| COc1ccc(OCCn2c(=N)n(CCO)c3ccccc32)cc1.Cl | -24.2 |
| Cl.O=C(CCCN1CCOC(c2ccccc2)C1)c1ccc(F)cc1 (stereo not drawn) | -60.7 |
| CCn1cc(-c2cc(C(F)(F)F)n3nc(C(=O)O)cc3n2)c(C)n1 | -8.81 |
| CCc1nnc(NC(=O)CCN2C(=O)/C(=C/c3cc(OC)c(OC)c(OC)c3)SC2=S)s1 | 8.4 |
| O=C(N1CCN(c2ccccc2)CC1)C1(S(=O)(=O)c2ccc(Cl)cc2)CC1 | -42.1 |
| COc1ccc(C(=O)NCC(=O)N2CCN(C(=O)c3ccco3)CC2)cc1 | -13.7 |
| CC(C)(C)NC(=O)Cn1nnc(-c2ccc(Cl)cc2)n1 | 2.32 |
| CCc1cc(=O)oc2c(C)c(OCC(=O)NCCN3CCOCC3)ccc12 | -0.348 |
| Cc1cc(Cl)c(OCCCn2cncn2)c(Br)c1 | -14.1 |
| CC(C)(C)OC(=O)c1c(N)n(Cc2ccco2)c2nc3ccccc3nc12 | -5.55 |
| Cc1ccc(NC(=O)CSc2nnc(-c3cccnc3)o2)c(C)c1 | 3.3 |
| Cc1cc(C)nc(N2CCC(C(=O)Nc3ccc4c(c3)OCO4)CC2)n1 | -5.31 |
| Cc1cc(N(C)Cc2ccccc2)nc(-c2ccccc2)n1 | -24.1 |
| CC[C@H](C)C(N)c1cn([C@@H](CC(N)=O)C(=O)N2CCNCC2)nn1 (stereo partly drawn) | -10.5 |
| COc1cc(NC(=O)CCN2CCN(C/C=C/c3ccccc3)CC2)cc(OC)c1 | -69.3 |
| CC(=O)Nc1ccc(SC[C@H](CC(C)C)N2CCN(CC(C)C)CCC2=O)cc1 | -28.1 |
| CCN(CC)c1ccc(CNc2nc3ccccc3n2CCN2CCCCC2)cc1 | -74.5 |
| CCc1nnc(NC(=O)CCC(=O)NC2CCCCC2)s1 | 15.8 |
| CCc1ccc(CN2CCC(Oc3ccc(C(=O)N4CCCCC4)cc3)CC2)cc1 | -78.4 |

| Compound | hERG current change (%, negative = inhibition) at 10uM [%] |
| --- | --- |
| Cc1ccc(CNCC(O)(c2ccccc2)c2ccc(F)cc2)cc1 (stereo not drawn) | -45.6 |
| Cc1ccccc1N=C1SCCN1C(=O)CN1C(=O)NC2(CCCC2)C1=O | -21.7 |
| CCCc1cc(NCCCn2ccnc2)n2nc(C)c(-c3ccccc3)c2n1 | -74.9 |
| O=C(NC1CCCN(Cc2ccc(Cl)cc2)C1)C1CCC1 (stereo not drawn) | -13.6 |
| O=C(NCCc1ccccc1)c1ccc(CS(=O)(=O)Cc2ccccc2F)o1 | -19.7 |
| COc1ccc(-c2cn(CCC(=O)O)c(-c3ccc(Cl)nc3)n2)cc1 | 9.6 |
| CC1(C)CC(=O)c2cc(C(=O)NCc3ccco3)c(=O)n(-c3ccc(Cl)cc3)c2C1 | -22.2 |
| Cc1ccc(/C=C/C(=O)N2CCCN(C(=O)/C=C/c3ccc(C)cc3)CC2)cc1 | -74.8 |
| O=C(NN1C(=O)CSC1=S)C(=O)NN1C(=O)CSC1=S | 25.3 |
| Cc1ccc(-c2nn3c(C)nnc3c3ccccc23)cc1S(=O)(=O)NC(C)c1ccccc1 (stereo not drawn) | -50.8 |
| O=c1[nH]cnc2cc(-c3ccc(Br)cc3)sc12 | 12.3 |
| O=C(CCC1=NS(=O)(=O)c2ccccc2N1)NC1CCCCCCC1 | 2.57 |
| CCOC(=O)C1=C(C)NC(=O)C(C(N)=O)C1c1ccccc1 (stereo not drawn) | 5.2 |
| CCOc1cc(CNCCCN2CCOCC2)ccc1OCC(=O)Nc1cccc2ccccc12.Cl | -7.77 |
| COc1ccccc1CN(C)C(=O)c1ccc(S(=O)(=O)NCc2ccco2)cc1 | -14.9 |
| CC1=C(C(=O)OCC2CCCO2)C(c2ccc(Cl)c(Cl)c2)NC(=O)N1 (stereo not drawn) | 11.4 |
| O=C(CSc1nc(-c2ccc(F)cc2)cs1)N1CCc2ccccc21 | -1.23 |
| COc1cccc(CN2CC(C(=O)N3CCCCCCC3)CCC2=O)c1 (stereo not drawn) | -2.24 |
| CCCCCCn1c(CN2CCN(C)CC2)nc2c1c(=O)n(C)c(=O)n2C | -80.9 |
| CCCCN(CC)S(=O)(=O)c1ccc(C(=O)Nc2nnc(-c3cccs3)o2)cc1 | -8.71 |
| CCC(C(=O)Nc1ccccc1OC)n1c(C(=O)OC)cc2ccsc21 (stereo not drawn) | -11.3 |
